Source: PubChem BioAssay
esBAF inh: blocks esBAF chromatin remodeling in mouse ES cells; reporter increase, % at 12.5 µM; AID 602393; Bmi1-luciferase knock-in reporter, 24 h; 100% = twice the neutral-well signal; 350,000 compounds, 2% hits; in the data active means activation above about 40%;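 further: 0% = median of the plate's neutral control wells and 100% = double that signal; a rise in the Bmi1 reporter signal indicates esBAF inhibition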
SMARCA2 activ: SMARCA2 function activation, primary screen; 370,000 compounds, 1% hits; MG213 cells, MMTV-luciferase reporter, dexamethasone, overnight; activation, % at 9.1 µM; AID 652017; in the data active means activation above about 7.8%;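 further: 0% = vehicle wells and 100% = reference activator wells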
NR3A LBD binder: NR3A (human) ligand-binding domain modulation; NR3A LBD differential scanning fluorimetry, Tm shift; 0% = protein alone, 100% = glycine-bound protein; AID 1259313; 340,000 compounds, 2.5% hits; Tm shift relative to glycine control, % at 25 µM;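 active means melting temperature shift of at least 10% of the positive control shift, at one fixed dose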
NadD block: NadD (S. aureus) enzyme inhibition; purified NadD enzyme, colorimetric absorbance read-out; inhibition, % at 20 µM; 360,000 compounds, 0.78% hits; in the data active means inhibition above about 26%
Vif inh: inhibitors of HIV Vif; HEK293T cells, Vif self-association by quenched fluorescence, imaging, 24 h; inhibition, % at 7.49 µM; 340,000 compounds, 0.35% hits; in the data active means inhibition above about 50%, passing the limit was not always enough
SKN-1 inh: inhibitors of C. elegans SKN-1; C. elegans VP596 Pgst-4::GFP/RFP ratio, acrylamide-induced, 24 h; inhibition, % at 21.8 µM; 360,000 compounds, 0.49% hits; AID 624304;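 active means interference check ratio from 0.5 to 1.5 plus GFP to RFP signal ratio inhibition reaching or exceeding a fixed threshold, cut at about 30% in these data, passing the limit was not always enough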
NadD inh conf: NadD (S. aureus) inhibition, single concentration confirmation; shares compounds with NadD block; purified S. aureus NadD, colorimetric enzyme assay; inhibition, % at 20 µM; 2,000 compounds, 13% hits; AID 624309; in the data active means inhibition mostly above about 42%, no sharp cut-off; inactive means mostly below about 42%
Active calls of the source: *; ? = inconclusive; nt = not tested or not shown. Only some compounds are listed: those with a hit (about 5.2% of all), similar ones and a draw of the others.

SMILES	esBAF inh	SMARCA2 activ	NR3A LBD binder	NadD block	Vif inh	SKN-1 inh	NadD inh conf
O=C(NNC(=O)c1cc(-c2ccc(Br)cc2)nc2ccccc12)c1csc(N2CCOCC2)n1	8	-2	-3	31*	-2	-5	30
c1csc(CNc2nc(-c3cccs3)nc3ccccc23)c1	nt	-4	10	1	-1	19	nt
O=C(Nc1ccc(N2CCCC2)cc1)c1cc(Br)ccc1Cl	3	-2	-1	41*	-1	0	55*
CCN(CC)S(=O)(=O)c1cccc(NC(=O)C2SC(=Nc3ccc(C)cc3C)C(C(=O)NCC3CCCO3)=C2N)c1 (stereo unspecified)	9	-3	5	37*	-8	8	28
O=[N+]([O-])c1ccccc1/C=C/C=N/n1c(-c2cc(-c3ccccc3)n[nH]2)n[nH]c1=S	nt	2	8	42*	0	3	9
COc1cc(Br)c(/C=C/c2ccc3cccc(O)c3n2)cc1OC	23	-1	3	26	-15	1	nt
Cc1ccc(S(=O)(=O)Nc2cccc(-c3ccc(N4CCCCCC4)nn3)c2)c(C)c1	70*	5	5	42*	3	-1	15
O=[N+]([O-])c1cc(CN2CCN(c3cccc(C(F)(F)F)c3)CC2)c2cccnc2c1O	nt	-5	9	nt	nt	nt	nt
Cc1ccc(Oc2ccc3c(c2)C(=O)N(c2ccc(S(=O)(=O)Nc4nccs4)cc2)C3=O)cc1	-9	-2	1	44*	3	11	46
CCN1/C(=C/C=C/C=C/C=C/c2sc3ccccc3[n+]2CC)Sc2ccccc21	-38	-4	-1	40*	-10	37	79*
Cc1ccc(C(=O)c2oc3ccccc3c2NC(=O)c2cc(-c3cc(C)ccc3O)n[nH]2)cc1	nt	-3	22*	39*	29	-14	32
COc1cccc(C(=O)CSc2nnc(-c3cc(OC)c(OC)c(OC)c3)o2)c1	0	-4	3	-8	0	11	nt
CO[C@H](CN(C)S(=O)(=O)c1ccccc1)[C@H](C)CN(C(=O)Nc1ccccc1F)[C@H](C)CO	6	nt	nt	nt	nt	nt	nt
CN(C)CC(=O)Nc1ccc2c(c1)[C@@H]1C[C@@H](CC(=O)NCc3ccccc3)O[C@@H](CO)[C@@H]1O2	-2	nt	nt	nt	nt	nt	nt
O=C(Cn1c(=O)n(Cc2ccco2)c(=O)c2c3c(sc21)CCCCC3)Nc1ccccc1	3	-2	-1	51*	nt	1	41
C[C@H](CO)N1C[C@H](C)[C@H](CN(C)C(=O)Cc2ccccn2)Oc2cc(C#Cc3ccccc3)ccc2S1(=O)=O	0	nt	nt	nt	nt	nt	nt
O=C(Nc1nnc(S(=O)(=O)N2CCCCCC2)s1)c1ccc(Cl)cc1	-8	-2	-3	31*	-3	-1	10
COc1ccc(-c2noc(CNC(=O)c3ccc4c(c3)OCO4)n2)cc1	4	0	0	-7	27	-6	nt
O=S(=O)(c1cccc(-c2nc3n(n2)Cc2ccccc2-3)c1)N1CCCCC1	nt	3	-14	0	nt	-21	nt
C[C@H]1CN([C@@H](C)CO)C(=O)Cc2cc(NC(=O)CCC(F)(F)F)ccc2O[C@H]1CN(C)CC1CCCCC1	-4	nt	nt	nt	nt	nt	nt
CCOc1ccc2c(C)c(C)c(=O)oc2c1OCC	-2	0	-1	-2	4	-7	nt
S=C(Nc1ccccc1)Nc1ccc2cn[nH]c2c1	39	-3	9	-1	5	18	nt
CCCc1cn(CC[C@H]2CC[C@H](NC(=O)C3CCCCC3)[C@H](CO)O2)nn1	0	nt	nt	nt	nt	nt	nt
CCOC(=O)c1nn(-c2ccc(F)cc2)cc1O	nt	-1	1	-7	0	-1	nt
CCOC(=O)c1sc(NC(=O)c2cccc(S(=O)(=O)N3CCc4ccccc43)c2)c(C#N)c1C	-43	2	21*	36*	-18	2	4
SMILES	esBAF inh	SMARCA2 activ	NR3A LBD binder	NadD block	Vif inh	SKN-1 inh	NadD inh conf
NC(=O)c1c(NC(=O)c2ccc(F)cc2)sc2c1CCC2	17	7	-1	-6	-4	10	nt
CNC(=O)C[C@H]1CC[C@@H]2[C@H](COC[C@@H](O)CN2C(=O)Nc2cccc(OC)c2)O1	-7	nt	nt	nt	nt	nt	nt
COc1ccc(S(=O)(=O)Nc2cccc3c2O[C@@H](CN(C)C(=O)NC2CCCCC2)[C@H](C)CN([C@@H](C)CO)C3=O)cc1	2	nt	nt	nt	nt	nt	nt
O=C(/C=C/c1ccc2ccccc2n1)c1cc(Cl)ccc1O	?	3	4	33*	11	9	36
Cc1nn(-c2ccccc2)c(C)c1/C=N/NC(=O)CSc1nc2ccccc2c(=O)n1-c1ccc(Br)cc1	-5	-4	-2	30*	nt	-19	3
CON(C)S(=O)(=O)c1cccc(C(=O)NC2CCSc3ccccc32)c1 (stereo unspecified)	8	0	1	-2	6	-4	nt
CNC[C@H]1OCCCC[C@@H](C)Oc2ccc(NS(=O)(=O)c3cn(C)cn3)cc2C(=O)N([C@@H](C)CO)C[C@H]1C	-14	nt	nt	nt	nt	nt	nt
O=C1c2cccc3cccc(c23)C(=O)N1CCO	-1	5	nt	4	8	3	nt
C[C@@H]1CN([C@@H](C)CO)C(=O)c2cccc(NC(=O)C3CCOCC3)c2O[C@H]1CN(C)Cc1ccc(C(F)(F)F)cc1	-4	nt	nt	nt	nt	nt	nt
COc1cc(OC)cc(C(=O)Oc2ccc(/C=N/Nc3nc4ccccc4s3)cc2OC)c1	nt	-4	18*	37*	-5	8	10
CS(=O)(=O)N1CCc2cc(-c3csc(NC(=O)C(c4ccccc4)c4ccccc4)n3)ccc21	4	0	1	30*	-7	11	31
O=C(/C=C/c1ccccc1Br)c1ccc2c(c1)OCO2	29	0	-2	-7	-3	1	nt
C[C@@H]1CCCCO[C@@H](CN(C)Cc2ccc3c(c2)OCO3)[C@H](C)CN([C@H](C)CO)C(=O)c2cc(N(C)C)ccc2O1	-10	nt	nt	nt	nt	nt	nt
Nc1cc(=O)[nH]c(SCC(=O)Nc2ccc(S(=O)(=O)N3CCCCC3)cc2)n1	nt	1	-2	-5	0	5	nt
O=C(Nc1ccc(S(=O)(=O)Nc2ncccn2)cc1)c1nn(Cc2ccccc2)c(=O)c2ccccc12	0	2	-3	34*	-5	10	35
C=C(C)CC(NCc1ccco1)c1ccc(OC)cc1 (stereo unspecified)	-17	1	-8	-8	-7	-11	nt
CCOC(=O)C1=C(N)n2c(s/c(=C\c3ccco3)c2=O)=C(C(=O)OC(C)C)C1c1ccco1 (stereo unspecified)	nt	0	-3	32*	-1	-7	18
CN1C(=O)c2cc(NC(=O)c3cscn3)ccc2OC[C@H]2O[C@H](CC(=O)NCC3CC3)CC[C@@H]21	-4	nt	nt	nt	nt	nt	nt
CCc1nnc(NCC(=O)N2CCc3ccccc32)s1	-11	-1	-4	45*	4	12	46
